Molecules are shown by their SMILES. About 83,000 compounds went through this panel and 20% of them were active in at least one assay; those are over-represented in the sample as a whole.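 Treatment: one concentration, 48 hours, 96-well format. Scoring: percent growth, with anything below 10 considered active.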 Unmarked numbers belong to inactive results. Calls of active or inactive are those of the source.

The assay has as its system DU-145 prostate. Put plainly: NCI-60 one-dose screen, 48 h (100 = growth as untreated, 0 = no growth, -100 = all killed). The conditions noted are these: 10 µM.
For the compound `COc1ccc(C2c3sc4ccc(C)cc4c3Oc3nc(N)nc(N)c32)cc1` (stereo not drawn), the growth is 102%.
Consider `Cc1cc(N=C2NC(=O)S/C2=C\c2ccc(F)cc2)n[nH]1`, for which the growth is 30%.
Turning to `Cn1cc(-c2nnc(N)nc2-c2c[nH]c3ccccc23)c2cc(Br)cnc21`, the growth is 77%.
The figure for `O=C(CC(=O)Nc1ccc(Oc2ncnc3scc(Nc4n[nH]c(=S)s4)c23)cc1)Nc1ccc(Cl)cc1` is 97%.
Regarding `O=C1NC2C=CC=CC2/C1=C1/SC(=S)N(C2CC(=O)N(c3ccc(Br)cc3)C2=O)C1=O` (stereo not drawn), the growth was 97.5%.
The figure for `CC1(C)CC(=O)C2=C(C1)N(Cc1ccc(C(=O)O)cc1)C1=C(C(=O)CC(C)(C)C1)C2c1ccc(Cl)cc1` is 113%; for `Cc1ccc2c(c1)C(=O)/C(=C/c1ccc([N+](=O)[O-])cc1)S2` it is 104%; for `O=C(Nc1ccc(OCc2ccc(Cl)cc2)cc1)Nc1ccc(Cl)c(C(F)(F)F)c1` it is 26.6%.
The figure for `Cn1cc(-c2nc(N)nnc2-c2c[nH]c3ccccc23)c2cc(Br)cnc21` is 20.6%; for `O=C(CSc1nc2ccccc2c(=O)n1-c1ccc(Cl)cc1)Nc1ccc(-c2nc3ccccc3[nH]2)cc1` it is -8.05% (active).
The figure for `Cc1ccc2c(c1)C(=O)/C(=C/c1c[nH]c3ccccc13)S2` is 78.2%; for `COc1cccc(O)c1/C=C1\SCc2cc3c(OC)cccc3[o+]c21` it is 114%; for `COc1cc(C2CC(c3ccc(Oc4ccc(Cl)cc4)cc3)=NN2c2nc(-c3ccc(Cl)cc3)c(C#N)c(N3CCOCC3)n2)cc(OC)c1OC` (stereo not drawn) it is 106%.

These data come from PubChem BioAssay (NCI).
